In ChEMBL document CHEMBL3988442, “University of Dundee, Small-Polar-MMV Screening Library” (2021):

Experiments:
[1] = target: T1, Aspartate--tRNA(Asp/Asn) ligase (Mycobacterium tuberculosis (strain ATCC 25618 / H37Rv)) (UniProt P9WFW3); assay: Assay for Asp RNA synthetase-1 from Mycobacterium tuberculosis; assay type: functional; set-up: scale not given: direction of the effect not stated beside the values; conditions: 30 µM; further: in the data most compounds retested in dose-response had high values
T1 sequence (whole entry): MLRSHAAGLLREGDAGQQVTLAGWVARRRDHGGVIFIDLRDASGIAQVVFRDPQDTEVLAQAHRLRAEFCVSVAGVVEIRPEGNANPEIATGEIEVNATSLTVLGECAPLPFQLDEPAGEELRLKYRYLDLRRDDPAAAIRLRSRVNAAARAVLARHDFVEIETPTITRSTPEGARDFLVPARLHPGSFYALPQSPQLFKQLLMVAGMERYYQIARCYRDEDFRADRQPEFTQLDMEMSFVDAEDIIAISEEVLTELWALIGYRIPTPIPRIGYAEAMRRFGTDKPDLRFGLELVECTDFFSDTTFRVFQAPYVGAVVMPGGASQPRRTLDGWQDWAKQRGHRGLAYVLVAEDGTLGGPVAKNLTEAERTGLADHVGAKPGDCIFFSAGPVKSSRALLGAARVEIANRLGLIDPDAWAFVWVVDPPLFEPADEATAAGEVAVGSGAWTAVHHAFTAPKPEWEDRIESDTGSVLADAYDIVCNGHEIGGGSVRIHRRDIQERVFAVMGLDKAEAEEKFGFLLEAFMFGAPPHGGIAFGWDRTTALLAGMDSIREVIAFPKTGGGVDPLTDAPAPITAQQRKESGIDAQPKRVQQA

[2] = target: Shiga toxin 2 (Escherichia coli O157:H7) (UniProt P09385+P09386); assay: E. coli 0.157:H7 Shiga Toxin SOP - stx2 screening assay; assay type: functional; set-up: scale not given: direction of the effect not stated beside the values; conditions: 30 µM

SMILES | Percent Effect [1] [%] | Percent Effect [2] [%]
COc1cc(N2C[C@@H]3COC[C@]3(COc3ccc(C#N)cn3)C2)ncn1 | -1.45 | 11.9
COCCOc1ncccc1C(=O)Nc1ccc(-n2cncn2)c(F)c1 | -3.21 | 30.5
Cc1cnc(C(=O)N2CCc3ncnc(C)c3CC2)cn1 | 0.251 | -27.4
c1cnnc(N2CCCC(NCc3cn4ccccc4n3)C2)c1 (configuration not stated) | 2.13 | -114
Cc1cc(CN2CCN(C(=O)NCc3nc(C)cs3)CC2)on1 | 2.33 | 27.5
O=C(NCCNc1ccc(C(F)(F)F)cn1)c1ccc(Br)cc1F | -0.778 | 38.5
Cc1cc(C(=O)NCc2ccccn2)no1 | -4.62 | -0.424
Cc1cc(CN(C)C(=O)c2ccc(Cl)c(S(C)(=O)=O)c2)no1 | -2.25 | -3.87
COc1ccc(C(C)NC(=O)Cn2ccc(=O)n(C)c2=O)cc1OC (configuration not stated) | 2.15 | -8.59
CC(C1CC1)N(C(=O)NCCCn1nc2ccccn2c1=O)C1CC1 (configuration not stated) | 1.26 | -15.6
c1cnc(N2CCC3(COCc4cnc(-c5cccnc5)nc43)C2)nc1 (configuration not stated) | 2.15 | -3.56
CS(=O)(=O)c1ccc(NC(=O)N2CCc3sccc3C2)cn1 | 5.08 | -38
CN(CCOc1cccc(CNC(=O)C2CC2)c1)C1CCOCC1 | -1.13 | -0.044
Cc1cnn(CC2CCCN2Cc2coc(-c3cccs3)n2)c1 (configuration not stated) | 1.41 | 4.89
COc1ccccc1NC(=O)CSC1CCc2ccccc2NC1=O (configuration not stated) | -0.871 | -1
O=C1CCC2(CCCN(C(=O)c3cscn3)C2)CN1CCc1c[nH]cn1 (configuration not stated) | 3.83 | -12.3
CN(C)C[C@H]1OC[C@@H]2CCN(S(=O)(=O)c3cccs3)C[C@@H]21 | -0.29 | -8.75
Cc1nn(C)c(N(C)C)c1CNC(C)COc1cccc(F)c1 (configuration not stated) | -0.463 | -10.4
CC(NC(=O)Cn1cccn1)c1ccc2c(c1)OCCCO2 (configuration not stated) | -2.88 | -69
Cn1nc(CNC(=O)C2CCCC2)cc1C1CC1 | 0.0146 | -25.7
Cc1cnn(CC2CCCN2Cc2nnc(Cc3ccccc3)o2)c1 (configuration not stated) | -0.062 | 20
O=C(Nc1ccnc(OC2CCOC2)c1)c1cc(F)ccc1F (configuration not stated) | -4.18 | -63.1
Cn1cnc(-c2cc(C(=O)N3CCOCC3)c3ccccn23)c1 | 1.18 | -6.75

SMILES | Percent Effect [1] [%] | Percent Effect [2] [%]
CCOc1cc(CNC(=O)N2CCC(Cc3cnn(C)c3)C2)ccn1 (configuration not stated) | -2.52 | 2.76
CN(C)Cc1ccc(C2CCCCN2C(=O)c2cccc(CO)n2)cc1 (configuration not stated) | -3.06 | 0.431
Cc1ccc(CN2CC3(CCN(C(=O)c4cscn4)C3)C2)s1 | -2.67 | -39.3
O=C(COCc1nc(-c2ccncc2)no1)NC1CCCCC1 | 2.71 | -15.1
COc1ccccc1C1CNC(=O)c2nc(-c3ncc[nH]3)[nH]c2C1 (configuration not stated) | 2.38 | -14.6
COc1cc(C)nc(N2CCN(C(=O)COCC(F)(F)F)CC2)n1 | -2.06 | -20.7
O=C(Nc1cc(F)ccc1OCC1CCCO1)c1ccccn1 (configuration not stated) | 2.54 | 37.1
Cn1cccc1-c1cc(C(=O)N2CCCC2c2cccnc2)[nH]n1 (configuration not stated) | 2.57 | 4.82
CCc1nc(C)c(C(=O)NCCNc2cnccn2)s1 | 4.33 | 8.72
CNC(=O)[C@@H]1C[C@H]2CN(Cc3nccs3)C[C@H]2N1C | 1.25 | -17
Cc1nn2c(N3CCC(O)C3)cc(-c3ccccc3)nc2c1C (configuration not stated) | -2.73 | -33.6
COCC(=O)N1CC[C@@H](N2CCOCC2)[C@@H]1Cc1ccccc1 | 9.38 | -28.8
Cc1nn(C)c(N2CCOCC2)c1CNC1CCc2cc(F)ccc21 (configuration not stated) | -1.16 | -5.02
CC(C)c1noc(CCC(=O)NCC2CCOC2)n1 (configuration not stated) | -0.573 | -7.84
CN(C)C(=O)c1ccc2c(c1)N(C)C(CC(=O)NCc1ccno1)CO2 (configuration not stated) | -2.42 | -9.52
c1cc(CN2Cc3nnn(CC4CC4)c3C(COCC3CC3)C2)co1 (configuration not stated) | -1.45 | -2.53
CN(Cc1cn2ccccc2c1C#N)C1CCCN(c2cccnn2)C1 (configuration not stated) | 0.694 | -75.3
COC1CCN(C(=O)Cc2csc(-c3ncccn3)n2)CC1 | -5.19 | 12.8
Cc1nc(C)n(CC2CN(CC(=O)Nc3cccnc3)CCO2)n1 (configuration not stated) | -1.48 | 2.66
Fc1ccc(OCc2noc(CN3CCc4cncnc4C3)n2)cc1 | -0.7 | -1.88
CC(C)c1nnc(NC(=O)NCc2ccnc(N(C)C)c2)s1 | -3.25 | -21.8
CCOc1ccnc(N2CCN(C(=O)c3cccc(C#N)c3)CC2)n1 | -3.26 | 40.5
Cc1ccnc(OCC(=O)N2CCC(C(N)=O)CC2)n1 | -6.44 | 1.84
